In the supplement of paper PMC11732987, “Enantioselective OTUD7B fragment discovery through chemoproteomics screening and high-throughput optimisation” (Communications Chemistry, 2025):

Experiments:
Assay in all cases: log2 ratio of Biotin-Ahx-Ub-VS probe labelling (fragment/DMSO); higher = less target engagement (more negative = stronger competition), active = hit call of the paper (q ≤ 0.05, log2 ratio ≤ -1)
Settings in all cases: compound concentration: 200 uM; treatment time: 3 h
USP42 = molecular target: T1, USP42 (UniProt Q9H9J4)
T1 sequence (whole entry): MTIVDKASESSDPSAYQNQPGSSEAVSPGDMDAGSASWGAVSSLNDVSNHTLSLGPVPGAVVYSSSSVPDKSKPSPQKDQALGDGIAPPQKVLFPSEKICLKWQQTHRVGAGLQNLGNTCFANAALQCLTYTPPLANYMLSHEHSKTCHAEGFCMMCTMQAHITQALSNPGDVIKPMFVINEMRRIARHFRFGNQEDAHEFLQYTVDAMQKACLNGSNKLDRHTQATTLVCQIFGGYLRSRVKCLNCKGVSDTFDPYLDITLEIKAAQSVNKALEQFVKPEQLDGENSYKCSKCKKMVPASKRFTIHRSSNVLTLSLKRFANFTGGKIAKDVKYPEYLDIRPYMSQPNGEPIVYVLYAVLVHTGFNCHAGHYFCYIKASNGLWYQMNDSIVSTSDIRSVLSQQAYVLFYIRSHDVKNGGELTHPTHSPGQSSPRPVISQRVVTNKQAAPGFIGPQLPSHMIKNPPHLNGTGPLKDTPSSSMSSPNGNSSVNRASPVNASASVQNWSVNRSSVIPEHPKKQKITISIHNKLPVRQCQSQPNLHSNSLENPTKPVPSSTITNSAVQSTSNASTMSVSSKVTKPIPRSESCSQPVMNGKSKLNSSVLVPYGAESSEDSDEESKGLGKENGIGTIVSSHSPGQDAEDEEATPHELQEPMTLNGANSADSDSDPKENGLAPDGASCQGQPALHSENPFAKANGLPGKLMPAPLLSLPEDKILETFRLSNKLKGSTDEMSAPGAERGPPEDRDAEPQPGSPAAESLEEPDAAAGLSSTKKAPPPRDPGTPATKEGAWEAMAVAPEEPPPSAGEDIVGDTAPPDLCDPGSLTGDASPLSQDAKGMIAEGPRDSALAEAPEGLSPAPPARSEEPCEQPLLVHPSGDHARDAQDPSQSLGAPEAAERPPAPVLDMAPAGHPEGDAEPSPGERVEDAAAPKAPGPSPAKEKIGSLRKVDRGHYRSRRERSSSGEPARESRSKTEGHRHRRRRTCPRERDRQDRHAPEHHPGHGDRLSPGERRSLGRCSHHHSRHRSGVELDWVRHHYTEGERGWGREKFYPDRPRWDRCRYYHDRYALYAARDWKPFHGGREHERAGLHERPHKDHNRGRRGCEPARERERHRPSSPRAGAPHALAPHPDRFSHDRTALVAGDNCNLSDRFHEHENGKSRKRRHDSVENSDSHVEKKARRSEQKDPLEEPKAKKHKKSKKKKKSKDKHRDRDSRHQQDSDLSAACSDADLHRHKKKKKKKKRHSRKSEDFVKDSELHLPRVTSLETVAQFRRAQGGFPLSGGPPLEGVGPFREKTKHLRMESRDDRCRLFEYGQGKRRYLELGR
Summary of the method: (§1)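 Average log2 ratios of fragment over vehicle were obtained by unpaired t-test from global-median-normalised Spectronaut label-free quantities. Proteins with ≥2 unique peptides were included. HEK293T lysate (495 µg per sample) was treated in triplicate with fragment at 200 µM or vehicle for 3 h, then with Biotin-Ahx-Ub-VS at 0.5 µM final for 1 h, and labelled DUBs were NeutrAvidin-enriched and run by diaPASEF LC-MS/MS.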

USP46 = USP46 (UniProt P62068)
Summary of the method: as §1

USP47 = molecular target: T2, USP47 (UniProt Q96K76)
T2 sequence (whole entry): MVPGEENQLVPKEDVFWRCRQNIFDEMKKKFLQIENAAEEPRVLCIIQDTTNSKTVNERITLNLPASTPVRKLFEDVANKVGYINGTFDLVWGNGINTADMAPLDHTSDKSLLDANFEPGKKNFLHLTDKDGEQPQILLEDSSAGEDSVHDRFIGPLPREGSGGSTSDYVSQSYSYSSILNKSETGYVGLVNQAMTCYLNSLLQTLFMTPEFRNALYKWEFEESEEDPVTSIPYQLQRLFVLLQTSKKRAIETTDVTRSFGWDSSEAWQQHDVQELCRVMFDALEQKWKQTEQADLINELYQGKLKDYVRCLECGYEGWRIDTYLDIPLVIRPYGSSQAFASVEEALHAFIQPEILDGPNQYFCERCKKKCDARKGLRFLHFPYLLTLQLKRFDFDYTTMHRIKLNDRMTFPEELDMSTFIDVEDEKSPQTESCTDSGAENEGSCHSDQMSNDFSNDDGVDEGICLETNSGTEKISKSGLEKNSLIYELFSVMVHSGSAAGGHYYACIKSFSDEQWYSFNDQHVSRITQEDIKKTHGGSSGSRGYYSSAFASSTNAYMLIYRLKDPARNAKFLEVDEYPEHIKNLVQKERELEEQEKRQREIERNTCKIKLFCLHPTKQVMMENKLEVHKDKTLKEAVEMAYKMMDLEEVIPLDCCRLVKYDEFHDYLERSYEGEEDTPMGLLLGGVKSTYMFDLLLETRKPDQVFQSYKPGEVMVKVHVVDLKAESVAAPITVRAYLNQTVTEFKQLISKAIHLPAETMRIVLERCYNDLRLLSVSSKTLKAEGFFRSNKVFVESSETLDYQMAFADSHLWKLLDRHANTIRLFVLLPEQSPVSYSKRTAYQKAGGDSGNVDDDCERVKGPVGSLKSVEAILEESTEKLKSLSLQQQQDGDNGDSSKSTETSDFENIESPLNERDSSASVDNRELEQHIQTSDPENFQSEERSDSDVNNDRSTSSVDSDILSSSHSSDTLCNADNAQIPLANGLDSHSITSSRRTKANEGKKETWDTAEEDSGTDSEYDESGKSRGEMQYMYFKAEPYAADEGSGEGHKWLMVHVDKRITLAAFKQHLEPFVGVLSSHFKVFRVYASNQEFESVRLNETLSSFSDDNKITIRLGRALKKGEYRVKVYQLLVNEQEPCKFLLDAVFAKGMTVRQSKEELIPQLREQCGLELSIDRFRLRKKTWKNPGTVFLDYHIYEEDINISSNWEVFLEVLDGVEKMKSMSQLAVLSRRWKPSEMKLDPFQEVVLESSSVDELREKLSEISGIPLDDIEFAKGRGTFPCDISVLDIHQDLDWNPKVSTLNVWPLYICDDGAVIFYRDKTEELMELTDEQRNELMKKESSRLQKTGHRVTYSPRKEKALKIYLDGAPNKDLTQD
Summary of the method: as §1

USP48 = molecular target: T3, USP48 (UniProt Q86UV5)
T3 sequence (whole entry): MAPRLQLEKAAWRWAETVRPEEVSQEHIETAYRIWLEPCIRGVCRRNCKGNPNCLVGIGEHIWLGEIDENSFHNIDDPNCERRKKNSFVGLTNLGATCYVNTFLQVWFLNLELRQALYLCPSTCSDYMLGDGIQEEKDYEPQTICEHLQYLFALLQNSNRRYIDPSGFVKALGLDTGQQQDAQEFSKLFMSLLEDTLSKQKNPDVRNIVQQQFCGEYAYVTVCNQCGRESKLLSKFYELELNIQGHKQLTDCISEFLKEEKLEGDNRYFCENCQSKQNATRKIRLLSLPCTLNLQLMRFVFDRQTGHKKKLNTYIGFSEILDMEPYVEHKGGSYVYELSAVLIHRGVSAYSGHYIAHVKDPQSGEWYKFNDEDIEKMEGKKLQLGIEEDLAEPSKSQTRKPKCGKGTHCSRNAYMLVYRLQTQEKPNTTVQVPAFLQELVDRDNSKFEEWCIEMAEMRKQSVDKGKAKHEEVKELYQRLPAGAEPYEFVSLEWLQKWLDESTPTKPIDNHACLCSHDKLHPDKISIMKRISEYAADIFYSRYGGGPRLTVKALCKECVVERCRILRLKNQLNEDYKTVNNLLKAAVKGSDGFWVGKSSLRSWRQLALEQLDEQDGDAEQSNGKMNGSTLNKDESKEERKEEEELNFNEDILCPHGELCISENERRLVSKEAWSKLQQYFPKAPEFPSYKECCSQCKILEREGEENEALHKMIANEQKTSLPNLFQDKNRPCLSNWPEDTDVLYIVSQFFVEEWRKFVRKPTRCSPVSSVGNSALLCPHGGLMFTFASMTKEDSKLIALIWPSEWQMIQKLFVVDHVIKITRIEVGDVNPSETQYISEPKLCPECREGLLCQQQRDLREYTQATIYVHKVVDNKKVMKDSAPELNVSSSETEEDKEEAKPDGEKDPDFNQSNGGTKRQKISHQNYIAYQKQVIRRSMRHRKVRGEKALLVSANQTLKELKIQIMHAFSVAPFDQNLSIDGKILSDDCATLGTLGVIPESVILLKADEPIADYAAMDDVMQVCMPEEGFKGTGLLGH
Summary of the method: as §1

USP5 = molecular target: T4, USP5 (UniProt P45974)
T4 sequence (whole entry): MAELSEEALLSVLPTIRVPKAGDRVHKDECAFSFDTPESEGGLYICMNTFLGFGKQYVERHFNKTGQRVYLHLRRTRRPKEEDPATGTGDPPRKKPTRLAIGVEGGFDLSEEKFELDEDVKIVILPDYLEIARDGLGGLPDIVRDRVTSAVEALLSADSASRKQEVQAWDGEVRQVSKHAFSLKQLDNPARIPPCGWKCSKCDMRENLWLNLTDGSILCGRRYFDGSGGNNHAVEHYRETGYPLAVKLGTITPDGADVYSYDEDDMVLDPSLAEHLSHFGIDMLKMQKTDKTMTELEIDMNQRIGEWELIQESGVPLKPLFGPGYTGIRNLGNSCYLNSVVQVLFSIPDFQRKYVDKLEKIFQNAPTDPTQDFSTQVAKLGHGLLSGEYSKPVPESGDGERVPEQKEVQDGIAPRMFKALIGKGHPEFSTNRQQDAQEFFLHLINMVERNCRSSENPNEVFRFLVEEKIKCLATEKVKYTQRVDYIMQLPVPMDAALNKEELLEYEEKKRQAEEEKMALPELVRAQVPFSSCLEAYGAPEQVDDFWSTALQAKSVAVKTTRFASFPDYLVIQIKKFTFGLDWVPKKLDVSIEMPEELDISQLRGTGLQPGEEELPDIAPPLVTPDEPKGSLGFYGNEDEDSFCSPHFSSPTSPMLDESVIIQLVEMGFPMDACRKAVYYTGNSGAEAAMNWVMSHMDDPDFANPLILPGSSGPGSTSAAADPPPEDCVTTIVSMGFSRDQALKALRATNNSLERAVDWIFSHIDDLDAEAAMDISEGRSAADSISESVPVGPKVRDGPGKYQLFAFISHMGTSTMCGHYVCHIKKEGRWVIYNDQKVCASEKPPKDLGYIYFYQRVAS
Summary of the method: as §1

USP54 = USP54 (UniProt Q70EL1)
Summary of the method: as §1

USP7 = USP7 (UniProt Q93009)
Summary of the method: as §1

USP8 = molecular target: T5, USP8 (UniProt P40818)
T5 sequence (whole entry): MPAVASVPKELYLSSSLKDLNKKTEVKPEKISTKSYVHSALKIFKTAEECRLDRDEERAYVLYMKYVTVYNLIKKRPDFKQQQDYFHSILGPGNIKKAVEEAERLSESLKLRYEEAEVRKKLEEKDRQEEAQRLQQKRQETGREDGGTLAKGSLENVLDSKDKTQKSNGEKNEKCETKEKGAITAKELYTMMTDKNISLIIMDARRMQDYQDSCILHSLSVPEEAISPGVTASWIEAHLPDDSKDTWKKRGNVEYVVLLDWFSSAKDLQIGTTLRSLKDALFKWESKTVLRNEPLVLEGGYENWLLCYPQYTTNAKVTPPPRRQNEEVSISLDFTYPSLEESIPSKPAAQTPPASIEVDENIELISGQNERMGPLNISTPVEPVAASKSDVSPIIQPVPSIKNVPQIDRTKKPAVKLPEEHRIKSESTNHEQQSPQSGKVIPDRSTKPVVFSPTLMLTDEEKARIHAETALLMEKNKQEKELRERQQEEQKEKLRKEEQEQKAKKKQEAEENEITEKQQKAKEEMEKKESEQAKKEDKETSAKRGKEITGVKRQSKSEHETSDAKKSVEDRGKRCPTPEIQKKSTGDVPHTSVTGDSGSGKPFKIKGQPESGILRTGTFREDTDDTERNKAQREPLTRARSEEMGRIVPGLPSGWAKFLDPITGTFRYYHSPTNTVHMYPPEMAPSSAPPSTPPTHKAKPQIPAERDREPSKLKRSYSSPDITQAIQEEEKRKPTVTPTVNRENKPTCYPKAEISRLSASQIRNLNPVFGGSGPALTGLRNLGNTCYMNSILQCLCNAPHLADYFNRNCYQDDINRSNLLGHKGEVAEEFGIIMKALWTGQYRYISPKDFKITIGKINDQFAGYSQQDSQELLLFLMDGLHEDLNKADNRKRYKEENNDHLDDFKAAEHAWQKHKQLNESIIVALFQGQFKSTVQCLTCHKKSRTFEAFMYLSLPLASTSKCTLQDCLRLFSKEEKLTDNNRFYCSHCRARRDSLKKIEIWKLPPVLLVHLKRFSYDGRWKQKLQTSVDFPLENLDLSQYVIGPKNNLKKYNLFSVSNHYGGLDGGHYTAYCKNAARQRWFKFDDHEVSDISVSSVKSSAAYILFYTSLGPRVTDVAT
Summary of the method: as §1

USP9X = USP9X (UniProt Q93008)
Summary of the method: as §1

UniProt O00487 = molecular target: UniProt O00487
Summary of the method: as §1

Measured: log2 ratio of Biotin-Ahx-Ub-VS probe labelling

USP54, sequence (Q70EL1 whole entry): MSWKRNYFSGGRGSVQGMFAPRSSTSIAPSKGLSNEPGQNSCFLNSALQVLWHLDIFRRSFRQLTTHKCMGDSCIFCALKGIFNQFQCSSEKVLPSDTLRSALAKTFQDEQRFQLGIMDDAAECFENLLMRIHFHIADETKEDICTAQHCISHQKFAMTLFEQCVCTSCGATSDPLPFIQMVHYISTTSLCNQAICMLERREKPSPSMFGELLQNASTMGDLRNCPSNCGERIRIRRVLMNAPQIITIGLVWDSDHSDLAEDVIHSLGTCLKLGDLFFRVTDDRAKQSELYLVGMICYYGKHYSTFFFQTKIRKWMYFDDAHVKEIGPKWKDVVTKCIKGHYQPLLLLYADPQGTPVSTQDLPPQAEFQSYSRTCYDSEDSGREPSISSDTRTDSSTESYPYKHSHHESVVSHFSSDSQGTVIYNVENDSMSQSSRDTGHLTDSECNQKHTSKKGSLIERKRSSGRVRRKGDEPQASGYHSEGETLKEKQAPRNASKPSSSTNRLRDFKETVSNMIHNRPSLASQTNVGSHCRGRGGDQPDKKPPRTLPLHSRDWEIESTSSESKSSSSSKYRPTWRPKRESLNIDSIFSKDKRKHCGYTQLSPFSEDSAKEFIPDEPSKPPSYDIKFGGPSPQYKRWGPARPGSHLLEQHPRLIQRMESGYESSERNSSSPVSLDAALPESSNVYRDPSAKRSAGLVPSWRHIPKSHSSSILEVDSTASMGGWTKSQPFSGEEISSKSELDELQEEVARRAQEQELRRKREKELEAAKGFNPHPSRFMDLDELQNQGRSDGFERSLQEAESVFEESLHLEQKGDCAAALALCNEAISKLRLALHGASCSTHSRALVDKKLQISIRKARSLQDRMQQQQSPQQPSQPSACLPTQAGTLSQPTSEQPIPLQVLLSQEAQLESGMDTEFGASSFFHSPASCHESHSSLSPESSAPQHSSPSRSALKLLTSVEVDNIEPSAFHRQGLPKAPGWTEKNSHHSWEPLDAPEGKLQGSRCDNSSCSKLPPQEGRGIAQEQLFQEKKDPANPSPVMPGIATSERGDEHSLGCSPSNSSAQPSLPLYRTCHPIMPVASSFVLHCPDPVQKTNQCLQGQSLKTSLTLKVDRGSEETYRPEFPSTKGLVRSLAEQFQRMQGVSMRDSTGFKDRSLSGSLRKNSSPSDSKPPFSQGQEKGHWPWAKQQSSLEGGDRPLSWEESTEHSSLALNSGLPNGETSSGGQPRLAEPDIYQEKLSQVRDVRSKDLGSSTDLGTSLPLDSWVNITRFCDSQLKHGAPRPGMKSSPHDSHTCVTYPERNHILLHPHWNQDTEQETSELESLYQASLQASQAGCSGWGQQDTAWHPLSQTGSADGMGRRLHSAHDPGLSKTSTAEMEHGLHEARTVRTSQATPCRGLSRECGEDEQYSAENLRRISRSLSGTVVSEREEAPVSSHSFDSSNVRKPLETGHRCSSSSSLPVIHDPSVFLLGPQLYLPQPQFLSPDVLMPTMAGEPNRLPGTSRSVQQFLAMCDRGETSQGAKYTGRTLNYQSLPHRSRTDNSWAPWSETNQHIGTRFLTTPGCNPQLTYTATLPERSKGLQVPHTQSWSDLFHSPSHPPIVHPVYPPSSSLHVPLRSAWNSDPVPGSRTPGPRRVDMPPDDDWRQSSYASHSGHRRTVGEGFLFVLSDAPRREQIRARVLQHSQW
USP9X, sequence (Q93008 whole entry): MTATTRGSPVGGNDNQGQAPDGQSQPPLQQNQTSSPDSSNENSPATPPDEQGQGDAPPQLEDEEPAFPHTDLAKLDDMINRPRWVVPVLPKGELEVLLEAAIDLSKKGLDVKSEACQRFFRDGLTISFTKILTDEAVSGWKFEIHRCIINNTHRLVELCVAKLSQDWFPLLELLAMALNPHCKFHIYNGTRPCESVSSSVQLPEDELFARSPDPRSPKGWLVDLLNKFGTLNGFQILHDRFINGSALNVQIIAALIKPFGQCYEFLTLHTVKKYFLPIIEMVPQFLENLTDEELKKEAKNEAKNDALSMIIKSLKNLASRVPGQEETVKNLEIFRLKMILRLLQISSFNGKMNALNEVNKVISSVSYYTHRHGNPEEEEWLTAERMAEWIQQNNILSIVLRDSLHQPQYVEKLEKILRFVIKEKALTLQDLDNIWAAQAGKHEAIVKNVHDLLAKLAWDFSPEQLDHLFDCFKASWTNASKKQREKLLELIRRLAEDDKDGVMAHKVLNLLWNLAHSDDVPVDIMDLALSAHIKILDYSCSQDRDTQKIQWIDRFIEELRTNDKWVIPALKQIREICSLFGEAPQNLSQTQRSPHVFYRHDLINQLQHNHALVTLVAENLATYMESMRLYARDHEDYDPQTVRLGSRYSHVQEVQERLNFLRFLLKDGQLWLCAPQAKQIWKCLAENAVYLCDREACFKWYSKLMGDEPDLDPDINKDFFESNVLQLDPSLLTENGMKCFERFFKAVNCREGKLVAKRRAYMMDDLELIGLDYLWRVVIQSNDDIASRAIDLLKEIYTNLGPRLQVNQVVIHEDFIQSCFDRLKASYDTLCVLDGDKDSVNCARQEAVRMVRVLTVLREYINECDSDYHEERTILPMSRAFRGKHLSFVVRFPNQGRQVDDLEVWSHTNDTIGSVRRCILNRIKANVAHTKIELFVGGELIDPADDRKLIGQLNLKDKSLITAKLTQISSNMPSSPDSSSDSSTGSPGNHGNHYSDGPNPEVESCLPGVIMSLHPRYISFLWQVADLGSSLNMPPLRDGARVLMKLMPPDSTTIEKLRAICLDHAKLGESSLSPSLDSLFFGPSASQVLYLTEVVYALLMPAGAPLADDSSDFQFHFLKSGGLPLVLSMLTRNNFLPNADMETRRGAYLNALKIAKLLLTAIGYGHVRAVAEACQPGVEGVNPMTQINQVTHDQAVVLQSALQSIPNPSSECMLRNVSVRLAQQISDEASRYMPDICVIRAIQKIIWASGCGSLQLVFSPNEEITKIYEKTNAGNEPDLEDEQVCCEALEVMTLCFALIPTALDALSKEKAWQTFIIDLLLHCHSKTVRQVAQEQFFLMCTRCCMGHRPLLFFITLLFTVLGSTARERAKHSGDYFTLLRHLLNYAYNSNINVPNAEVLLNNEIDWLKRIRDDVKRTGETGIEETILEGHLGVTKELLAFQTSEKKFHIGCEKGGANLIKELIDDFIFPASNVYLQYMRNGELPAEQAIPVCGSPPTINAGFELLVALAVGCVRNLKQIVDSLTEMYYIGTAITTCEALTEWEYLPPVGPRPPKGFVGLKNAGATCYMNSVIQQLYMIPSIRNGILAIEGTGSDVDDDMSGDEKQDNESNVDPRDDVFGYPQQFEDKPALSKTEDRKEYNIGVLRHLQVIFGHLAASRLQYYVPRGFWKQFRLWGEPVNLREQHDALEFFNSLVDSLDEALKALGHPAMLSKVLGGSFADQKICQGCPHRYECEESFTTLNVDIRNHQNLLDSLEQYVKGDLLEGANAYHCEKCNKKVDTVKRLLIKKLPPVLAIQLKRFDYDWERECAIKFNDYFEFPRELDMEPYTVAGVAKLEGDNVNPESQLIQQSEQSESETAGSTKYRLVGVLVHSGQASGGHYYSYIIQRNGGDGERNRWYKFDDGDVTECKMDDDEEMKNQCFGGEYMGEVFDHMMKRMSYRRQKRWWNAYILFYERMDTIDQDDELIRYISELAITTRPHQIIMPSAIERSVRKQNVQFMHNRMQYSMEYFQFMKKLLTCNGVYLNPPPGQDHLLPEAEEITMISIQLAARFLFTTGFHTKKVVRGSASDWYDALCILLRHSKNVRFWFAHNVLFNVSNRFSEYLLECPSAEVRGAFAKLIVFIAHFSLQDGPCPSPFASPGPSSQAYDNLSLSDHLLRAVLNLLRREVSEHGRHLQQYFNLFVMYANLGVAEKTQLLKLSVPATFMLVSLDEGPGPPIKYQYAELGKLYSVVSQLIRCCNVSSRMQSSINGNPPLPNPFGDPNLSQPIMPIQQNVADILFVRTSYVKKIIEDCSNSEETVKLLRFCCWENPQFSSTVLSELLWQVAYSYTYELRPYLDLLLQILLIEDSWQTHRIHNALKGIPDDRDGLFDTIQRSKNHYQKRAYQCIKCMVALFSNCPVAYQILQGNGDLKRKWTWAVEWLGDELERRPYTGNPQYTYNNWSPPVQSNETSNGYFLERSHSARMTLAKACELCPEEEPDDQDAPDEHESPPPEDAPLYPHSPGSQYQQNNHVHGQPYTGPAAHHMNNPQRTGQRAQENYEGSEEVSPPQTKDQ
USP46, sequence (P62068 whole entry): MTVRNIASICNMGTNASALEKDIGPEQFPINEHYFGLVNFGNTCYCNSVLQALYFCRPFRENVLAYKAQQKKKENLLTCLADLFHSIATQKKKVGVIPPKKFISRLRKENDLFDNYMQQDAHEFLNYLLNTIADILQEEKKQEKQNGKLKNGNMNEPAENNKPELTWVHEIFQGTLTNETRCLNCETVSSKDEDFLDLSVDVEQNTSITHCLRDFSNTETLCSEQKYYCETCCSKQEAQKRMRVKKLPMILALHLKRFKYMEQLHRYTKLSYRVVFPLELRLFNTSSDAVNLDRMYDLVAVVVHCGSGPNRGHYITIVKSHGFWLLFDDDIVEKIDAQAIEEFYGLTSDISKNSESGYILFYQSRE
UniProt O00487, sequence (O00487 whole entry): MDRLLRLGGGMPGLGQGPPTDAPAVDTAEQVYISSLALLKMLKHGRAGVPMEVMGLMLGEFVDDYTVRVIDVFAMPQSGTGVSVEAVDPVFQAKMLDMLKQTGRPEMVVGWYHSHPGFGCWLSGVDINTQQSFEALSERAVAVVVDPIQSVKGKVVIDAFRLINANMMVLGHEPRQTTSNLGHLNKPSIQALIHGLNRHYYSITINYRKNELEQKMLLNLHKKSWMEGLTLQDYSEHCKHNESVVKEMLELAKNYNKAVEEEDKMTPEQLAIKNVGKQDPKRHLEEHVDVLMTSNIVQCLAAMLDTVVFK

CN(C)S(=O)(=O)c1ccccc1CNC(=O)CCl
inactive: USP42 0.185 | USP46 0.0777 | USP47 -0.336 | USP48 -0.169 | USP5 0.419 | USP54 0.535 | USP7 -0.218 | USP8 -0.15 | USP9X -0.0424 | UniProt O00487 0.0834
